These results are taken from PubChem BioAssay.

A short description of experiment [1]: viability loss with induced miR-34 in A549 – imaging, A549 dox-inducible miR-34, nuclei and caspase counts, primary screen (AID 1347080). The following applies: A549 miR-34 inducible, Hoechst nuclei count, 48 h.
Experiment [2] in a line: galactose survival enhancers in mitochondrial complex I cybrids – cell-based, galactose medium, ATP luminescence, primary screen (AID 1645843;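 active = z-score of at least 1.8 in each of two replicates, scored against plate mean and spread of sample wells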;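 also: positive z means more ATP and so rescue of galactose-driven cybrid death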). The following applies: complex I mutant cybrid cells, 72 h, stronger effect = higher value.
The target in experiment [3] is ATP-dependent translocase ABCB1 (Homo sapiens) (UniProt P08183). The experiment is described as follows: P-glycoprotein substrate transport blockade – cell-based (AID 377; in the data active = fluorescence slope change above about 50%). The following applies: MDR1-expressing cells, fluorescent substrate accumulation slope; stronger effect = higher value; concentration not given here.
Sequence of ATP-dependent translocase ABCB1 (Homo sapiens) (P08183 whole entry, looked up): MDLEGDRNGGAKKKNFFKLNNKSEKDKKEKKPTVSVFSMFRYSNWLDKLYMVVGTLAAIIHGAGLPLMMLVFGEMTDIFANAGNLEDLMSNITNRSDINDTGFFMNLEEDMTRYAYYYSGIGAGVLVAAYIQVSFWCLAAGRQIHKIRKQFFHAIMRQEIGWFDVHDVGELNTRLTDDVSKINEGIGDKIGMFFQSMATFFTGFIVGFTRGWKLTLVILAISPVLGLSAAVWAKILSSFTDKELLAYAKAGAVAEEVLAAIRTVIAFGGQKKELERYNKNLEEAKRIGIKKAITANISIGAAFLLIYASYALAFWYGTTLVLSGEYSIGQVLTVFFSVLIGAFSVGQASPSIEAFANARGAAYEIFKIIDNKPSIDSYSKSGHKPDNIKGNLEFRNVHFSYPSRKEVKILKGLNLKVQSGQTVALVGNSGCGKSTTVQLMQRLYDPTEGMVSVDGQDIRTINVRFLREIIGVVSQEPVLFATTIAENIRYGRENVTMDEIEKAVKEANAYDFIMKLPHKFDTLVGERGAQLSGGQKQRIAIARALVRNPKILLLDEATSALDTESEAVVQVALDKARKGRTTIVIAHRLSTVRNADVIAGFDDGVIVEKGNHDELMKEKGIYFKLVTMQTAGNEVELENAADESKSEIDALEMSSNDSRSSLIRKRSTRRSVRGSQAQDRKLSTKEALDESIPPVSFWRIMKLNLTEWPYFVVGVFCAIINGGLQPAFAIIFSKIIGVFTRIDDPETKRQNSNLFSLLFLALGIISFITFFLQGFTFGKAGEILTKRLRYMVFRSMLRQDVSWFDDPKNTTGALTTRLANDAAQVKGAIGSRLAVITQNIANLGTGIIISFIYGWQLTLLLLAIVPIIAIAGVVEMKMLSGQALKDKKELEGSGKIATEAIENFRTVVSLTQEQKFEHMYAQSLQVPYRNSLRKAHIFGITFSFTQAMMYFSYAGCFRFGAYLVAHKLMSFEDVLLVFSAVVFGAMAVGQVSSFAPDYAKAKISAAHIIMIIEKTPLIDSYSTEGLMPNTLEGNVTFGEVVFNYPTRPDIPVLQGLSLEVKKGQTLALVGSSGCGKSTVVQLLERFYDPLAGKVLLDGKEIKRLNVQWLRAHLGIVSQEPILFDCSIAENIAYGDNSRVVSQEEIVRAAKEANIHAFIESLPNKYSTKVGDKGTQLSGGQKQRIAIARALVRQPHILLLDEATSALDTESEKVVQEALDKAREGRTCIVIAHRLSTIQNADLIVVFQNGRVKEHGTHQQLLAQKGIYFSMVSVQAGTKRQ
A short description of experiment [4]: blockers of polyQ-driven CASP3 activation – cell-based (AID 1583). The following applies: polyglutamine-induced caspase-3 activation, cell assay; stronger effect = higher value;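 tested at 10 µM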.
Experiment [5] can be described thus: yeast 75Q aggregation reduction – 75Q-TubU reporter (AID 1593). The following applies: Yeast 75Q polyglutamine aggregation reporter.
Experiment [6] can be described thus: restoration of touch response, mutant HTT neurons – whole organism, C. elegans mechanosensory neurons, N-terminal huntingtin (AID 1599). The following applies: C. elegans polyQ-huntingtin mechanosensory neurons, stronger effect = higher value.
Experiment [7] can be described thus: blockers of cytochrome c efflux from mitochondria – biochemical, purified mitochondria (AID 1603).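 Also: mouse liver mitochondria challenged with calcium chloride; signal normalized to the plate average as 100%.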 The following applies: stronger effect = lower value.
Experiment [8] can be described thus: polyglutamine aggregate formation blockers (AID 1604). The following applies: polyglutamine-induced protein aggregation inhibition assay; stronger effect = higher value; tested at 2.5 µM.
Experiment [9] is described as follows: glutamate transport activators, MN-1 cells, MN-1 cell line (AID 1612).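 Also: tested at 1 µM final; 0% = mean of DMSO vehicle wells on each plate; positive means more glutamate uptake than control and negative means less.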 The following applies: MN-1 motor neuron cells, stronger effect = higher value.
Experiment [10] is described as follows: GFP-Q80 aggregate reduction, neuronal-like cells, cell-based, NGF-treated PC12, GFPQ80 (AID 1614).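 Also: lower means fewer inclusions and 0 means no inclusions at all.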 The following applies: PC12 NGF-treated GFP-polyQ80 inclusion reduction.
Experiment [11] is described as follows: 75Q-TubH aggregate inhibition, S. cerevisiae, yeast (AID 1616). The following applies: S. cerevisiae 75Q-TubH polyglutamine aggregation suppression; stronger effect = higher value.
Experiment [12] in a line: compounds altering viability of human ES cells (AID 493140; call rule not given here;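 also: cells exposed to compounds for four days before counting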). The following applies: human embryonic stem cell survival screen; stronger effect = higher value.
The nature of experiment [13]: P. berghei load reduction in hepatocytes – cell-based, HepG2, luciferase luminescence, HepG2 viability, primary screen (AID 624349; in the data active = parasite load remaining mostly below about 12%, no sharp cut-off; inactive = mostly above about 10%;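 also: 100% = mean of DMSO negative control wells on the same plate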). The following applies: P. berghei liver stage in HepG2, luciferase luminescence, concentration not given here; parasite load remaining: stronger effect = lower value; viability: measured here: HepG2 viability without parasites.
The nature of experiment [14]: MELAS cybrid and Rieske KO viability enhancers – cell-based, MELAS cybrids, Rieske KO mouse fibroblasts, CellTiter-Glo, primary screen (AID 1508586;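 active = mean z-score across replicates of 1.96 or higher in either the MELAS or the Rieske mutant cell line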;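 also: z relative to plate mean and SD of compound and empty wells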). The following applies: low glucose.
The nature of experiment [15]: compounds altering circadian rhythm period length – cell-based, LOPAC library, luminescence reporter (AID 2774; call rule not given here;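 also: values are relative to mean of DMSO wells on each plate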). The following applies: circadian reporter cells, at 7 µM, actives lie on both sides.
In experiment [16] the test system is Hepatitis C virus NS3 helicase. The experiment is described as follows: blockers of NS3h binding to ssDNA – biochemical, fluorescence polarization, LOPAC1280 library, primary screen (AID 687035; in the data active = inhibition above about 37%). The following applies: Purified HCV NS3 helicase, Cy5-dT15 ssDNA binding fluorescence polarization; stronger effect = higher value; concentration not given here. On the technique in general: Polarisation of emitted light reports the rotation of a fluorescent probe.

The nature of experiment [17]: compounds altering Cy5-DNA-NS3h complex signal – biochemical, LOPAC1280, artefact control for HCV NS3 helicase inhibitor project (AID 687037; call rule not given here). The following applies: Cy5-DNA-NS3h complex fluorescence interference counterscreen. (In general: A counterscreen serves to expose hits that act by an unwanted route or on another target.)
Setting [18] is: measured here: relative caspase fold change +Dox/-Dox.
Setting [19] is: measured here: total cells with miR-34 induction, stronger effect = lower value.
Setting [20] is: measured here: total cells without miR-34 induction.
[21] abbreviates: stronger effect = lower value, cell number ratio, induced over uninduced.

“And” between values parts separate entries of the source, which are not always exact repeats. Identical values can stand only once. Inconclusive results are not listed. For some assays here: Entries with a potency or affinity are not part of this list. The source made the active and inactive calls.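 The calls were made as follows, unless noted: active = compounds whose cell count with miR-34 switched on is under 0.7 times the count with it off; inactive = the rest.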

Regarding `CC(C)(O)C1C2OC(=O)C1[C@]1(O)CC3O[C@]34C(=O)OC2[C@]14C` (some centres undefined) (tested in a mixture with another compound), the results for the fold change in experiment [1] (stronger effect = lower value) and in [1] (setting [18]) were 0.954 (inactive) and 1.55, respectively. Moreover, the figures for the cell count in [1] (setting [19]) and in experiment [1] (setting [20]) were 9380 and 9830, respectively. The z-score in [2] is 0.86 (inactive).

Usually inhibition stands for the drop in the measured response relative to a control, in per cent. Broadly, the viability is a read-out of living cells in per cent, often relative to untreated cells. On to `CN1C[C@H](CO)C=C2c3cccc4[nH]cc(c34)C[C@H]21`, for which the fluorescence slope change in experiment [3] is 116% (active). In experiment [4], the inhibition was found to be 16.6%. In addition, the score in experiment [5] was found to be 1.69. Further, the rescue above control in experiment [6] worked out at 7.23. The cytochrome c release ratio in experiment [7] came to 1.6. This molecule returned an inhibition of aggregation in experiment [8] of 44.9%. In addition, the glutamate uptake change in experiment [9] was -16.1%. For the same molecule, the inclusion score in [10] came out at 2. Also, in [11], the aggregation suppression score was 1.67. In [12], the survival is 7.67 (inactive). For the same molecule, in experiment [13], the parasite load remaining is 67.2% (inactive) and 71.4% (inactive). The viability in experiment [13] was 100% and 77.2%. Moreover, the fold change in experiment [1] (stronger effect = lower value) was 0.809 (inactive); in [1] (setting [18]), 1.6. For the same molecule, the cell count in [1] (setting [19]) came out at 8450; in experiment [1] (setting [20]) it was 10400.

In the case of `O=C1OCCN1N=Cc1ccc([N+](=O)[O-])o1`, the fluorescence slope change in experiment [3] was 82.1% (active). For the same molecule, in experiment [12], the survival is 4.33 (inactive). For the same molecule, in experiment [13], the parasite load remaining is 34.2% (inactive). The viability in experiment [13] was 103%. Also, the figures for the fold change in [1] (setting [21]) and in experiment [1] (setting [18]) were 0.869 (inactive) and 1.27, respectively. The results for the cell count in experiment [1] (setting [19]) and in experiment [1] (setting [20]) were 7950 and 9150, respectively. In addition, the z-score in [14] (MELAS cybrid survival, CellTiter-Glo 48 h, stronger effect = higher value) is -1.23 (inactive); in experiment [14] (Rieske KO mouse fibroblast survival, CellTiter-Glo 72 h), -1.17.

In the case of `CCCCC/C=C\C/C=C\C/C=C\C/C=C\CCCC(=O)N[C@H](C)CO`, the survival in experiment [12] was 87.2 (inactive). Besides, the fold change is 0.941 (inactive) and 1.01 (inactive) in experiment [1] (stronger effect = lower value); 0.931 and 0.764 in experiment [1] (setting [18]). Also, the cell count in experiment [1] (setting [19]) was 5390 and 6000; in experiment [1] (setting [20]), 5730 and 5950.

Turning to `C/C=C1/C[C@@H](C)[C@](O)(CO)C(=O)OCC2=CCN3CC[C@@H](OC1=O)[C@@H]23`, the fluorescence slope change in [3] was 18.1% (inactive). The survival in experiment [12] was 3.83 (inactive). Besides, the parasite load remaining in experiment [13] is 209% (inactive) and 79.8% (inactive). In addition, the viability in [13] was 107% and 75%. In addition, the figures for the fold change in [1] (stronger effect = lower value) and in [1] (setting [18]) were 0.877 (inactive) and 2.22, respectively. For the same molecule, the cell count in experiment [1] (setting [19]) is 8650; in experiment [1] (setting [20]), 9870.

Consider `CC(C)CC(NP(=O)(O)O[C@@H]1O[C@@H](C)[C@H](O)[C@@H](O)[C@H]1O)C(=O)NC(Cc1c[nH]c2ccccc12)C(=O)O` (some centres undefined), for which the period change in [15] is 0.015 h (inactive). The inhibition in [16] is -2% (inactive). Further, the fluorescence ratio (interference) in experiment [17] was 1 (inactive). Moreover, the fold change is 0.965 (inactive) in experiment [1] (stronger effect = lower value) and 0.942 in [1] (setting [18]). Also, the cell count in [1] (setting [19]) turned out to be 10500; in experiment [1] (setting [20]), 10900. Besides, the z-score in experiment [2] is 0.455 (inactive).

As for `C[C@@H]1NCCc2cc(O)c(O)cc21`, the fluorescence slope change in experiment [3] is -10.9% (inactive). Also, the survival in experiment [12] is 6 (inactive). Besides, in experiment [13], the parasite load remaining is 75.9% (inactive) and 47.5% (inactive). Besides, in experiment [13], the viability is 120% and 73.8%. The fold change in [1] (setting [21]) is 0.841 (inactive); in [1] (setting [18]), 1.51. In addition, the cell count in [1] (setting [19]) is 8760; in experiment [1] (setting [20]) it was 10400.

In the case of `CN1C(CC(O)c2ccccc2)CCCC1CC(O)c1ccccc1` (centres undefined), the survival in experiment [12] is 5.42 (inactive). The parasite load remaining in experiment [13] is 93.7% (inactive) and 75.5% (inactive). For the same molecule, the viability in experiment [13] is 96.2% and 77.8%. The fold change was 0.827 (inactive) in [1] (stronger effect = lower value) and 1.06 in [1] (setting [18]). Moreover, the figures for the cell count in experiment [1] (setting [19]) and in experiment [1] (setting [20]) were 8680 and 10500, respectively.

As for `COc1ccn(C)c(=O)c1C#N`, the survival in [12] was 4.25 (inactive). In addition, the parasite load remaining in experiment [13] was 84.9% (inactive). For the same molecule, in experiment [13], the viability came to 97.3%. Besides, the figures for the fold change in [1] (stronger effect = lower value) and in experiment [1] (setting [18]) were 0.883 (inactive) and 1.32, respectively. For the same molecule, the cell count turned out to be 9150 in experiment [1] (setting [19]) and 10400 in [1] (setting [20]).
